# L major viab: Leishmania major promastigote growth inhibition, primary screen. Leishmania major promastigotes, resazurin fluorescence viability. actives 9% (n = 200,000). inhibition, % at 10 µM. AID 1063, 2008; in the data active = inhibition above about 50%;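 also: promastigotes grown with compound for 44 hours at 28 °C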
# Insulin prom up: insulin promoter activators in MIN6 cells, imaging, high-content screening, mouse beta cells; MIN6 insulin promoter-GFP reporter; active compounds read high; z-score at 5 µM; actives 0.3% (n = 190,000); AID 1625, 2009;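 active = z-score above 3 at 5 µM with at least 500 cells counted in the well; inconclusive = wells under 500 cells, flagged as cytotoxic or low count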
# Cl transport mod: KCC2 cotransporter modulators, thallium flux, primary screen, cell-based, HEK293 KCC2, FluoZin-2 fluorescence, MLSMR. Solute carrier family 12 member 5 (Homo sapiens), Q9H2X9. KCC2 cells, thallium flux FluoZin-2 fluorescence. B-score of Tl+ flux slope (higher = more flux/activation; lower = inhibition) at 10 µM. actives 2.2% (n = 190,000);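 active = thallium flux slope and its plate-corrected score both differing from the plate sample mean at a set confidence after two filtering rounds, in either direction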;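 also: slope of fluorescence scaled to starting intensity during 10 to 20 s after thallium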
# ROMK mod: ROMK potassium channel modulators, primary screen, cell-based, thallium flux, MLSMR library | AID 1918, 2009 | B-score at 10 µM | actives 2% (n = 130,000) | ATP-sensitive inward rectifier potassium channel 1 (Homo sapiens), P48048 | Tet-inducible ROMK, thallium flux fluorescence; actives lie on both sides;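 active = signal ratio slope over the read window, or its plate-corrected B-score, at least 3 SD from the plate mean, either direction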;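 also: B-score of the F/F0 ratio slope over 7 to 12 s after thallium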
# Target sequence (P48048 whole entry, looked up): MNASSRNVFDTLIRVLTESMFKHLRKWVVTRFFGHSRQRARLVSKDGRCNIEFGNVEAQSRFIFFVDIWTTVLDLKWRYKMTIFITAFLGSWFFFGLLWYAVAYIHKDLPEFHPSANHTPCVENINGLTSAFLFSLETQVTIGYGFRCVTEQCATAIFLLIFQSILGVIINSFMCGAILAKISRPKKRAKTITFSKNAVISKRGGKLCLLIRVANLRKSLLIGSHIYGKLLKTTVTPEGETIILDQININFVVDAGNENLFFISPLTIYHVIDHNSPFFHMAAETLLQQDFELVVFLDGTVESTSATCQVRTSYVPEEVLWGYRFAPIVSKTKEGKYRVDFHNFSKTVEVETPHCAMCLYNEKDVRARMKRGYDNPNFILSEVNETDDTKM
# WT yeast gro inh: growth inhibition of WT strain, primary screen, mitochondrial fusion inhibitor project, WT and mutant strains, chemical genetic; inhibition, % at 10 µM; AID 1362, 2008; mitochondrial fusion phenotypic screen; actives 2.1% (n = 190,000); in the data active = inhibition above about 58%; tested in S. cerevisiae
# INS promoter inh: inhibitors of insulin promoter-driven GFP, primary screen, imaging, TRM-6 cells (human fetal islet line), eGFP reporter, cell count. actives 0.9% (n = 130,000). inhibition, % at 2 µM. reporter expression induced with tamoxifen;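 active = inhibition above the mean plus 3 SD, with well images judged a real hit on visual review, cut at about 60% in these data, passing the limit was not always enough; inconclusive = inhibition over the cutoff but images rejected on review; inactive = inhibition not above the cutoff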
# Starred values were filed as active, the others as inactive; i = inactive; ? = inconclusive; . = not tested or not shown. In the library only some 12% were active in any assay of this set; here they are far more common.
SMILES,L major viab,Insulin prom up,Cl transport mod,ROMK mod,WT yeast gro inh,INS promoter inh
CC1CC(=O)C(C2c3ccccc3CCN2C(=O)CCl)C(=O)C1 (stereo not given),51*,-1.3,-0.041,.,-9,0
CC1=C/C(=N\Nc2ccccc2[N+](=O)[O-])CC(C)(C)C1,40,0.09,0,0.21,64*,0
CCCn1nnnc1SCC(=O)Nc1cccc(NC(=O)c2ccco2)c1,32,0.26,0.091,.,-2,13
CCOc1cccc2cc(C(=O)N3CCN(C/C=C/c4ccccc4)CC3)c(=O)oc12,96*,.,-0.59,.,-11,-340
CCOC(=O)CSc1c(-c2ccc(Cl)cc2)[nH]c2ccccc12,5,-0.24,-0.14,.,-10,-23
COC(=O)c1cc(C#N)c(Oc2ccc(OC)cc2)nc1C,-2,0.58,1.6,.,-8,-15
Cc1[nH]c2ccccc2c1CCNC(=O)c1ccc2c(c1[N+](=O)[O-])C(=O)c1ccccc1C2=O,95*,0.02,-1.5,.,2,-2
Cc1ccc(NC(=O)CN(C)C(=O)COc2ccc(C(=O)c3ccc(F)cc3)cc2)cc1,11,.,0.036,-0.038,10,0
CCCn1c(C)cc(C(=O)COc2ccc(S(=O)(=O)N(CC)CC)cc2[N+](=O)[O-])c1C,84*,.,-0.56,-1,-30,-89
O=c1c2ccccc2nc(SCCN2CCCCC2)n1CCc1ccccc1,86*,-1.6,3.1,-1.6,34,-48
Cc1ccc(CNC(=O)Cc2csc(Nc3nc(=S)[nH]c4ccccc34)n2)cc1,1,0.88,9.7*,.,-24,-9
Cc1nnc(SC(C)C(=O)Nc2ccc(Cl)cn2)n1Cc1ccccc1 (stereo not given),-1,0.09,-1.5,.,6,-12
COc1cc2c(cc1NC(=O)C(C)Sc1ccc(C)cc1)oc1ccccc12 (stereo not given),7,0.1,.,.,13,.
CCCCCCn1c(CN2CCN(CCO)CC2)nc2c1c(=O)n(C)c(=O)n2C,40,1.3,0.67,.,2,100*
C/C(=N\O)c1ccc(N2C(=O)C3CC=C(Cl)CC3C2=O)cc1 (stereo not given),44,.,-0.31,0.7,-24,-32
N#C/C(=C(/O)COC(=O)c1ccc(C#N)cc1)c1nc2ccccc2s1,44,-0.01,-2.7,-1.6,-10,-48
CCN(CC)S(=O)(=O)c1ccc(N2CCN(S(=O)(=O)c3ccc4c(c3)OCCO4)CC2)nc1,79*,-0.85,.,-0.49,-13,-45
COc1ccc(CCN2C(=O)CC(N3CCOCC3)C2=O)cc1 (stereo not given),-2,.,-1.3,.,2,11
S=C(NCCSCc1ccccc1Cl)Nc1ccccc1,19,-0.76,.,.,67*,-4
NC(=O)c1ccc(-n2nc(C(F)(F)F)c3c2CCCC3)cc1,2,0.24,-2.1,.,0,.
O=C(Nc1cccc(Cl)c1)C1C2CCC3C(CCC21)C3(Cl)Cl (stereo not given),16,-1.3,0.046,.,80*,.
CC1CC(C)CN(C(=S)Nc2ccc(OC(F)F)cc2)C1 (stereo not given),85*,0.34,-0.27,-0.017,-17,-16
Cc1cc(C(F)(F)F)n(-c2nc(C(=O)NNS(=O)(=O)c3ccccc3[N+](=O)[O-])cs2)n1,-8,-0.97,3.6,-0.062,16,.
CC(=O)Nc1ccc(N(C(=O)Cn2nnc3ccccc32)C(C(=O)NC2CCCC2)c2ccc(O)c(O)c2)cc1 (stereo not given),2,-0.46,0.58,-0.71,-1,28
O=[N+]([O-])c1ccc(OCc2cn([C@@H](CO)c3ccccc3)nn2)c(Br)c1,.,0.61,0.051,.,.,.
SMILES,L major viab,Insulin prom up,Cl transport mod,ROMK mod,WT yeast gro inh,INS promoter inh
CN(C)C(=S)c1ccc2ccccc2n1,-4,-0.11,-0.057,.,.,.
O=c1oc2ccccc2cc1-c1nc2ccccc2o1,4,-0.2,0.89,.,-10,-38
Cc1ccc(C)c2[nH]c(=O)c(CN(Cc3ccco3)C(=S)NCC3CCCO3)cc12 (stereo not given),59*,-0.59,-2.1,-2.4,-13,-47
Cc1nc2ccc(NC(=O)C3CCN(S(=O)(=O)c4cccs4)CC3)cc2s1,65*,-0.21,-2.7,-0.31,-4,.
Cc1cccc(CSCCNC(=O)c2ccc(CN3CCOCC3)cc2)c1,86*,0.12,-1,-1.5,5,71*
Clc1ccc(-c2csc(N3CCOCC3)n2)cc1,-8,-0.08,-0.38,-0.046,5,73*
CN(C)c1ccc(/C=C/c2cc[n+]([O-])cc2)cc1,-4,0.98,i,.,-10,.
COc1ccc(-c2noc(CCC(=O)NCCCN3CCN(c4ccccc4F)CC3)n2)cc1,4,-0.64,-0.99,-0.23,-2,-67
Cc1cc(C(=O)COC(=O)CC2Sc3ccccc3NC2=O)c(C)n1-c1ccc2c(c1)OCO2 (stereo not given),55*,0.13,-0.61,.,9,4
COc1ccc(NC(=O)CN(c2ccc(C)cc2)S(C)(=O)=O)c(OC)c1,14,1.3,.,.,62*,-32
O=C(COc1c(F)c(F)c(C(F)(F)F)c(F)c1F)Nc1ccc(N2CCOCC2)c(Cl)c1,2,0.12,-1.2,0.04,70*,.
COc1ccc(-c2[nH]ncc2/C=C(\C#N)C(=O)NC2CC2)cc1,7,0.93,0.016,0.6,4,73*
COc1cc(NC(=O)CSc2nc3ccccc3cc2Cc2ccccc2)cc(OC)c1,49,.,-1,.,6,-22
O=C(Cn1[nH]c(=O)c2ccccc2c1=O)OCC(=O)N1CCc2ccccc2C1,-5,0.28,-1.6,.,13,.
Cc1ccc(C(CC(=O)c2ccco2)SCCO)cc1 (stereo not given),33,.,-0.49,.,-7,8
CCCOc1ccc(C(C(=O)OCCN(CC)CC)c2ccccc2)cc1 (stereo not given),99*,-1.3,.,-0.041,31,38
CCOC(=O)C1=C(O)/C(=C/c2ccc(OCC(=O)O)c(OCC)c2)SC1=Nc1ccc(OC)cc1,62*,-0.03,-0.43,1,-3,-42
Cc1ccc(C(=O)C2CCN(CC(=O)N3CCN(c4ccc(F)cc4)CC3)CC2)cc1,89*,.,-0.85,-0.12,11,-67
COc1cccc(/C=C/C(=O)NNC(=O)CCN2CCN(Cc3ccccc3)CC2)c1,.,-0.12,0.1,.,.,.
CN(CCOCCOc1ccc2ccccc2c1)Cc1ccccc1,100*,.,.,-1.1,22,-43
O=S(=O)(Nc1ccc2c(c1)oc1ccccc12)N1CCCC1,5,-0.3,-0.89,.,-28,54
COc1ccc(OCC(=O)N/N=C/c2ccc(OC)c(OC)c2C(=O)O)cc1,-6,-0.16,0.72,.,-8,48
CCOC(=O)c1sc2nc(CC(=O)OC)nc(NCC(=O)OC)c2c1C,7,?,0.87,0.54,22,.
